# Results reported in the supplement of paper PMC10127200.
# Where a name gives a salt, the structure may show the parent alone.
# Experiments:
# Assay in all cases: Euclidean distance of Cell Painting phenotypic profile (signed KS, 77 features) to DMSO centroid (dimensionless distance); 5 or 10 uM (library dependent); higher = stronger phenotypic change vs DMSO (phenoactivity)
# Conditions in all cases: 48 h
# [1] = system: 786-O
# Procedure, shortened: (§1)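 Phenoactivity is defined as the Euclidean distance from a compound profile to the median vehicle profile. Each profile comprised 77 Harmony features, scored as signed Kolmogorov-Smirnov statistics versus same-plate vehicle wells, then plate-position corrected, correlation-weighted and replicate-averaged at the top dose. Five cancer lines and one healthy fibroblast line were exposed to library compounds for 48 h at 10 or 5 uM (0.1% DMSO final).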
# [2] = system: A549
# Procedure, shortened: as §1
# [3] = system: DU145
# Procedure, shortened: as §1
# [4] = system: FB
# Procedure, shortened: as §1
# [5] = system: HEPG2
# Procedure, shortened: as §1
# [6] = system: OVCAR4
# Procedure, shortened: as §1
Structure (SMILES),Euclidean distance [1],Euclidean distance [2],Euclidean distance [3],Euclidean distance [4],Euclidean distance [5],Euclidean distance [6]
NC(N)=Nc1nc(CSCC/C(N)=N/S(N)(=O)=O)cs1 [Famotidine],1.72,0.931,1.5,1.11,2.27,1.1
C1CCN2C[C@@H]3C[C@@H](CN4CCCC[C@@H]34)[C@H]2C1 [(-)-Sparteine Sulfate],0.93,0.957,0.846,1.03,0.474,1.04
C[C@@]1(C(=O)Nc2ccc(F)nc2)CCCN1c1nc(Nc2cc(C3CC3)n[nH]2)c2cccn2n1,2.52,3.2,3.3,3.23,2.63,3.61
c1ccc(CC2=NCCN2)cc1 [Tolazoline HCl],0.97,1.05,0.877,0.718,0.734,1.42
NC(=O)c1ccc(OCCCN2CC3CCCC3C2)cc1 (configuration not stated),1.32,1.16,1.39,1.36,0.495,1.23
C[C@@H](c1nc(-c2ccc(C#N)cc2)cs1)[C@](O)(Cn1cncn1)c1cc(F)ccc1F [Isavuconazole],1,1.45,1.02,0.654,1.55,1.43
Cc1ccc(O)c([C@H](CCN(C(C)C)C(C)C)c2ccccc2)c1 [Tolterodine tartrate],1.87,0.728,0.897,1.13,1.19,1.58
CC(C)Nc1cccnc1N1CCN(C(=O)c2cc3cc(NS(C)(=O)=O)ccc3[nH]2)CC1 [Delavirdine (mesylate)],1.18,0.811,2.31,1.56,0.607,1.51
C=CCCCCCCCCC(=O)[O-].C=CCCCCCCCCC(=O)[O-].[Zn+2] [Zinc Undecylenate],1.22,2.06,1.09,1.1,0.358,1.9
O=C1NC(=O)/C(=C/c2cccc(C(F)(F)F)c2)S1,1.83,1.41,0.82,1.49,0.755,0.797
Cc1ncc([N+](=O)[O-])n1CC(O)CCl (configuration not stated) [Ornidazole],1.17,0.686,0.775,1.03,0.557,0.676
CCCN(CCC)S(=O)(=O)c1ccc(C(=O)O)cc1 [Probenecid],1.08,0.549,1.42,0.831,0.652,1.69
Cc1nc(N(C)C(=O)Cc2ccc(-c3ccccn3)cc2)sc1S(N)(=O)=O [Pritelivir (BAY 57-1293)],0.793,0.531,1.07,0.872,0.577,0.834
C=CC(=O)Nc1cccc(Oc2nc(Nc3ccc(N4CCN(C)CC4)cc3OC)ncc2Cl)c1,1.32,1.34,1.43,0.99,1.05,1.98
O=C(Nc1cccc(Cl)c1)c1ccccn1,1.22,0.467,0.841,0.785,0.522,0.899
CC/C(=C(\c1ccccc1)c1ccc(OCCN(C)C)cc1)c1ccccc1 [Tamoxifen Citrate],1.05,2.39,1.36,1.45,1.5,1.36
CCOC(=O)CC(=O)N1CCSC1COc1ccccc1OC (configuration not stated) [Moguisteine],1.45,0.946,1.1,0.84,1.08,1.01
O=C(O)c1ccc(N2C(=O)/C(=C\c3ccc(-c4ccc([N+](=O)[O-])cc4)o3)C=C2c2ccccc2)cc1,0.841,1.23,0.74,0.72,1.83,0.995
COc1ccc2[nH]c([S@@+]([O-])Cc3ncc(C)c(OC)c3C)nc2c1 [Esomeprazole Sodium],1.75,1.36,1.05,0.915,1.26,1.34
Cc1cc(C(C)(C)C)c(O)c(C)c1CC1=NCCN1 [Oxymetazoline HCl],1.3,0.82,0.75,1.1,1.88,0.83
Cc1cc(CC(C)CC(C)(C)C)n(O)c(=O)c1 (configuration not stated) [Piroctone Olamine],2.93,3.56,4.37,3.73,3.88,4.49
CC(C)(C)NC(=O)[C@@H]1CN(Cc2cccnc2)CCN1C[C@@H](O)C[C@@H](Cc1ccccc1)C(=O)N[C@H]1c2ccccc2C[C@H]1O [Indinavir Sulfate],0.896,0.551,0.801,0.953,0.739,1.27
O=c1cc(N2CCOCC2)oc2c(-c3cccc4c3sc3ccccc34)cccc12,3.24,2.66,2.15,3.31,2.73,1.93
NC(=O)[C@@H]1CSSCCC(=O)N[C@@H](CCCCN=C(N)N)C(=O)NCC(=O)N[C@@H](CC(=O)O)C(=O)N[C@@H](Cc2c[nH]c3ccccc23)C(=O)N2CCC[C@H]2C(=O)N1 [Eptifibatide Acetate],1.66,1.02,0.993,1.11,0.664,1.36

Structure (SMILES),Euclidean distance [1],Euclidean distance [2],Euclidean distance [3],Euclidean distance [4],Euclidean distance [5],Euclidean distance [6]
Oc1ccc(OC2CCCCO2)cc1 (configuration not stated) [Deoxyarbutin],1.11,0.699,1.16,1.24,1.02,1.45
OCCOCCN1CCN(C(c2ccccc2)c2ccc(Cl)cc2)CC1 (configuration not stated) [Hydroxyzine 2HCl],1.32,0.879,1.07,0.804,1.04,1.17
CCS(=O)(=O)N1CC(CC#N)(n2cc(-c3ncnc4[nH]ccc34)cn2)C1 [Baricitinib phosphate],1.75,0.985,1.99,1.55,0.776,0.981
CC(C)N(CCC(=O)c1ccc2ccccc2c1)Cc1ccccc1,1.68,1.15,0.815,1.33,0.594,0.928
CCn1cc(C(=O)O)c(=O)c2ccc(C)nc21 [Nalidixic acid],1.33,0.755,1.12,1.07,0.602,1.5
O=C(NS(=O)(=O)c1ccc(Br)s1)c1ccc(Cl)cc1Cl [Tasisulam],1.38,0.993,1.21,0.939,1.22,1.66
C=CCc1ccc(O)c(-c2ccc(O)c(CC=C)c2)c1 [Honokiol],0.998,0.732,1.22,1.46,1.39,1.18
CNCc1ccc(C)c(NC(=O)c2ccc(Nc3nc(-c4ccccc4)c4ccccc4n3)cc2)c1,5.12,4.68,3.37,4.9,5.84,4.54
NC[C@H]1O[C@H](O[C@H]2[C@H](O)[C@@H](O[C@H]3O[C@H](CO)[C@@H](O)[C@H](N)[C@H]3O)[C@H](N)C[C@@H]2N)[C@H](N)C[C@@H]1O [Tobramycin],0.897,1.31,1.34,0.987,0.563,1.4
CC1=Nc2ccc(Cl)cc2S(=O)(=O)N1 [Diazoxide],1.25,0.782,1.19,1.21,1.01,1.25
CCCCOc1ccc(C(=O)CCN2CCCCC2)cc1 [Dyclonine HCl],1.45,0.937,1.42,0.997,1.96,0.828
CC(C)[C@H](NC(=O)[C@H](CC(=O)O)NC(=O)[C@H](CCCCN)NC(=O)[C@@H](N)CCCN=C(N)N)C(=O)N[C@@H](Cc1ccc(O)cc1)C(=O)O [Thymopentin],1.56,1.19,0.821,0.825,0.557,1.06
COCCc1ccc(OCC(O)CNC(C)C)cc1 (configuration not stated) [Metroprolol succinate],0.936,0.527,0.62,1.14,0.935,1.9
CC(C)(c1ccc(O)cc1)c1ccc(O)cc1 [Bisphenol A],0.955,1.21,0.773,0.78,0.694,0.934
O=S(=O)(c1cccc2cnccc12)N1CCCNCC1 [Fasudil (HA-1077) HCl],1.52,0.649,1.94,0.846,1.28,0.851
Cc1ccc2nc(NCCN)c3ncc(C)n3c2c1,0.585,1.64,1.21,1.55,2.99,1.57
NC(=O)c1ccc(-c2nc(-c3ccccn3)c(-c3ccc4c(c3)OCO4)[nH]2)cc1,1.59,2.49,1.48,1.91,2.52,2.61
COc1cc(C[C@H]2C(=O)OC[C@@H]2Cc2ccc(OC)c(OC)c2)ccc1O [(-)-Arctigenin],1.04,1.48,1.36,0.929,2.46,1.29
CC(C)(Oc1ccc(CCNC(=O)c2ccc(Cl)cc2)cc1)C(=O)O [Bezafibrate],0.885,1.16,0.777,1.09,1.04,1.71
O=C(/C=C/c1ccc(O)c(O)c1)c1ccc(O)cc1O [Butein],1.56,1.3,1.12,1.51,1.5,1.12
CCCCCCCCCC(=O)CC(O)S(=O)(=O)O (configuration not stated) [Sodium Houttuyfonate],1.45,0.727,1.5,0.985,1.06,1.66
CN1CCN(c2c(F)cc3c(=O)c(C(=O)O)cn4c3c2OCN4C)CC1 [Marbofloxacin],0.878,0.762,0.494,1.1,1.53,0.752
OC1(c2ccc(Cl)c(C(F)(F)F)c2)CCN(CCCC(c2ccc(F)cc2)c2ccc(F)cc2)CC1 [Penfluridol],4.2,4.66,5.91,3.4,4.97,4.03
